The sample as a whole holds a higher share of hits than the screen did.
ERK EGF block = qHTS Assay for Inhibitors of the ERK Signaling Pathway using a Homogeneous Screening Assay; Stimulation with EGF | 0.41% of 130,000 active | HEK293-V1b, EGF-stimulated phospho-ERK AlphaScreen | AID 1454, 2008 | Potency, µM (series often up to 11.5 µM), without a hit: at the top dose activity change, negative = inhibition, hits mostly inhibitors; active = well fitted inhibition curve with a large enough effect;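 also: plate controls were stimulated vehicle wells for no effect and unstimulated vehicle basal for full effect; nearly all actives have a fitted effect of over 55% in size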
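Stably V1b-transfected HEK293 cells; 30 min compound, then EGF 25 nM final for 5 min at 37C; 10 min lysis; phospho-ERK by AlphaScreen after 5 hr beads at room temperature.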
* hit, by the source's call; ! = a repeat was not active; [ ] = remark or other dose. Potency is read from the fitted curve at half-maximal effect.

SMILES	ERK EGF block
CC(=O)N1CCC2(CCCN(C(=O)Nc3cccc(F)c3)C2)CC1	-6.4%
O=C(/C=C/c1ccco1)Nc1nc(-c2ccccc2)cs1	25.1µM*
CCOC(=O)N1CCc2c(sc(NC(=O)CN3CCOCC3)c2C(=O)Nc2ccccc2)C1	35.5µM*
N#Cc1cccc(-c2cncnc2-n2ccnc2)c1	20.5%
O=C1C(NS(=O)(=O)c2ccccc2)=C(N2CCN(c3ccc(F)cc3)CC2)C(=O)c2ccccc21	25.1µM*
CN(C=[N+](C)C)c1cccc2c1C(=O)c1ccccc1C2=O	17.8µM*
CCOC(=O)CNC(=O)O[C@@H]1C(=O)c2cc(OC)ccc2O[C@H]1c1ccc(OC)c(Br)c1	1.0%
O=C1c2c(O)ccc(O)c2C(=O)c2c(NCCNCCO)ccc(NCCNCCO)c21	20µM*!
COc1cccc2sc(NN)nc12	-0.4%
COc1ccc2nc3ccccc3nc2c1N	28.2µM*
CCOC(=O)N1CCc2c(sc(NC(=O)CN3CCOCC3)c2C#N)C1	-7.6%[57.5 µM]
CCCCNc1nc(C)nc2c1nc(-c1ccccc1)n2CCN1CCCC1	-16.3%
Nc1nn(-c2ccccc2)c(N)c1N=Nc1ccc2c(c1)OCO2	0.3%
CC(C)CN1CC[C@@]2(CCCN(C(=O)c3csnn3)C2)C1	-7.8%
CC(C)NC[C@@H](O)COc1ccc(COCCOC(C)C)cc1	-4.2%
COc1cccc2[nH]c3c(N4CCC5(CC4)OCCO5)ncnc3c12	-4.7%[57.5 µM]
COc1ncc2nc(CCc3ccccc3)c(=O)n(C)c2n1	-4.2%
COc1ncc2nc(CCc3ccccc3)c(=O)n(Cc3cccs3)c2n1	-10.2%
CC(=O)N1CCC2(CC1)CN(c1ccncc1)C2	4.7%
COC(=O)Cc1ccc(NC(=S)NCCO)cc1	-6.1%[57.5 µM]
CC(C)Oc1ccc(Nc2ncnc3ccccc23)cc1	-7.5%
O=C1c2ccccc2C(=O)c2c(Nc3ccc(CCO)cc3)ccc(O)c21	14.1µM*
N#CC(C#N)=C1C=CC=CN1/C(=C\c1ccco1)C(=O)c1ccccc1	14.1µM*
CCN(CC)c1ccc(/C=N/N2C(=O)c3ccccc3C2=O)c(O)c1	15.3%
Cc1cc(O)c(C(C)C)cc1NC(=O)c1ccccc1Cl	-2.9%
SMILES	ERK EGF block
COc1cc(/C=C2/C(=O)NN(c3cccc(C)c3)C2=O)cc([N+](=O)[O-])c1O	-4.1%
COc1ccc(-n2c(=O)c(C)nc3cncnc32)cc1	-6.9%
COc1cc(OC)c2c(-c3ccccc3)cc(=O)oc2c1C(CCN1CCCC(C)C1)c1ccc2c(c1)OCO2 (stereo not given)	-13.0%[57.5 µM]
COc1ccc(-c2[nH]ncc2C=O)cc1	3.7%
FC(F)(F)c1cc(NC(=S)Nc2ccc3cc4ccccc4cc3c2)cc(C(F)(F)F)c1	-5.2%
COC(=O)[C@@H](O)CC[C@@H](C)Cc1c(OC)c(OC)c(C)c(OC)c1OC	2.8%
N=C(N)c1ccc(/C=C/c2ccc(C(=N)N)cc2O)cc1	-5.0%[57.5 µM]
CCc1c(C)sc(NC(=S)N2CCN(S(C)(=O)=O)CC2)c1C(=O)OC	28.2µM*
CN(Cc1ccco1)c1ncnc2ccc(-c3ccc4c(c3)OCO4)cc12	22.8%
O=S(=O)(c1cccc(NC(=S)N2CCN(c3cccc(Cl)c3)CC2)c1)C(F)F	25.1µM*
C[C@]12C[C@H](O)C3[C@@H](CCC4=CC(=O)CC[C@@]43C)[C@@H]1CC[C@@H]2C(=O)CO (stereo not given in full)	9.7%
CN(C)c1ccc(/C=C(/C(=O)c2ccc(Cl)cc2Cl)n2cncn2)cc1	5.3%
COc1ccc(C(=O)/C=C/Sc2nc3ccccc3o2)cc1	28.2µM*
CSc1ccc(C(=O)C2CCCN(S(=O)(=O)c3c(C)noc3C)C2)cc1 (stereo not given)	2.3%
CC(=O)Nc1ccc(-c2csc(Nc3ccc(Cl)cn3)n2)cc1	1.0%
COc1ccc(C[C@@H]2c3cc(OC)c(OC)cc3CC[N@+]2(C)CCC(=O)OCCCCCOC(=O)CC[N@@+]2(C)CCc3cc(OC)c(OC)cc3[C@H]2Cc2ccc(OC)c(OC)c2)cc1OC	-0.6%[25.7 µM]
Cc1cccc(CNc2ccnc(-c3ccc(N(C)C)cc3)n2)c1	20.9%
COc1cccc2[nH]c3c(N4CCc5ccccc5C4)ncnc3c12	22.4µM*
Cc1ccc(Nc2ncnc3c2cnn3C)cc1	-3.1%
O=C1CC(c2ccc(O[C@@H]3OC(CO)[C@@H](O)C(O)C3O)cc2)Oc2cc(O)ccc21 (stereo not given in full)	-8.2%
O=C(c1ccc(Cl)cc1)C1CCCN(Cc2cccn2-c2cccnc2)C1 (stereo not given)	-5.4%
CN(C)S(=O)(=O)c1ccc(C(=O)NCC(=O)N/N=C/c2ccco2)cc1	-3.6%
COc1cc(-c2ccc(N=Nc3ccc4c(S(=O)(=O)O)cc(S(=O)(=O)O)c(N)c4c3O)c(OC)c2)ccc1N=Nc1ccc2c(S(=O)(=O)O)cc(S(=O)(=O)O)c(N)c2c1O	-6.7%
COC1=C(Nc2ccc(C)cc2)C(=O)c2ccccc2C1=O	11.2µM*
CC1CCN(C2=C(NS(=O)(=O)c3ccc(Cl)cc3)C(=O)c3ccccc3C2=O)CC1	15.8µM*
SMILES	ERK EGF block
CN(C)S(=O)(=O)c1ccc(-c2csc(N/N=C/c3ccc(O)cc3)n2)cc1	11.2µM*
C=CC[n+]1ccc2ccccc2c1C	5.1%
CC(=O)Nc1ccc(C(=O)OCC(=O)/C(C#N)=C(\C)N)cc1	25.9%
COC(=O)[C@@]1(Cc2ccccc2)[C@H]2c3cc(C(=O)N4CCCC4)n(Cc4ccccn4)c3C[C@H]2CN1C(=O)c1ccccc1	-8.0%
CC(=O)Nc1cccc(-c2csc(Nc3ccc(Cl)cn3)n2)c1	28.2µM*
CCOC(OCC)P(=O)(O)CCCNCc1ccc(Cl)c(Cl)c1	-1.4%
O=C(NCc1ccccn1)c1cc(-c2ccc(Cl)cc2)nc2ccccc12	-1.8%
O=C(O)c1cccc2c1C(=O)c1ccccc1C2=O	8.0%
N#CCCn1c(=O)cnc2cnc(Nc3ccccc3)nc21	3.3%
C=C[C@@H]1CN2CC[C@@H]1C[C@H]2[C@H](O)c1ccnc2ccc(OC)cc12	1.9%
CCCCC1=CC2=C(OC(C)=O)C(=O)C(C)(OC(=O)c3ccc(Cl)nc3)C(=O)C2=CO1 (stereo not given)	-3.3%
Cc1cnc(C)c(N2CCN(Cc3nc(-c4ccc(C)o4)oc3C)CC2)n1	-17.3%
O=C1C2CC=CCC2C(=O)N1Cc1nnc(-c2ccc(Cl)cc2)o1 (stereo not given)	-4.2%
CC(=C1C(=O)c2ccccc2C1=O)N1CCN(c2ccc(F)cc2)CC1	-0.1%[57.5 µM]
c1ccc(Nc2ncnc3ccc(-c4ccc5c(c4)OCO5)cc23)cc1	2.82µM*
O[C@@H](c1ccccc1)C1CCN(CCc2ccccc2)CC1	-11.3%
CC(C)OC(=O)/C(=C/c1ccco1)c1ccccc1	-6.1%[57.5 µM]
CCc1c2c(nc3ccc(OC)cc13)OC(C)C2 (stereo not given)	-5.3%
CCN(CC)c1ncnc2scc(C3COc4ccccc4O3)c12 (stereo not given)	0.4%
Cc1cc(NS(=O)(=O)c2ccc(Nc3nc(-c4ccc(O)cc4)cs3)cc2)no1	1.1%
O=C(Nc1ccc(Cl)c(Cl)c1)c1ccc(Cl)c(Cl)c1	-7.7%[57.5 µM]
CC(C)CN1CC2(CCN(C(=O)c3ccco3)CC2)C1	-6.5%
O=C(NCC1CC1)[C@H]1C[C@@H]1[C@H](NP(=O)(c1ccccc1)c1ccccc1)c1ccccc1	5.1%
CC(C)(C)NC(=O)[C@@H]1CC[C@@H]2[C@@H]3CC[C@@H]4NC(=O)C=C[C@@]4(C)[C@H]3CC[C@]21C	3.5%[25.7 µM]
